Experimental data taken from PubChem BioAssay.
Active and inactive are the calls of the source.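 How the source made its calls, unless noted: active means visual image review flags a hit and inhibition of aggregation exceeds 20%; inconclusive means visual hit but inhibition at or below 20%; inactive means no hit on visual image review.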

What was measured:
[1] = inhibitors of TNFa-induced NFkB p65 translocation, primary screen, imaging, HUVEC, MLSMR starter and 10KST1 sets (AID 438;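 active means inhibition above 20% together with a positive visual image hit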;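 further: compound added about 3h40 before a 20 min TNFalpha stimulation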;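 on inhibition: signal is the nuclear over cytoplasmic p65 intensity ratio per well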); conditions: HUVEC TNFa-induced p65 nuclear translocation; cell count: measured here: nuclei count (cytotoxicity indicator), at 2.08 µM; inhibition: at 2 µM, stronger effect = higher value, 0% TNFa-plus-vehicle, 100% no-TNFa wells
[2] = inhibitors of mutant huntingtin aggregation, primary screen, imaging, exon1htt(103Q)mCFP cells, high-content imaging (AID 483); conditions: exon1htt(103Q)mCFP cell line, aggregate imaging, at 2 µM; inhibition of aggregation: stronger effect = higher value; nuclei count: measured here: cell count, toxicity;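 further: compound exposure lasted 3 days before fixation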;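 on nuclei count: percent of the per-plate median nuclei count of sample wells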
[3] = inhibitors of E-selectin induction by TNFa, primary screen, imaging, HUVEC, immunofluorescence, MLSMR starter and 10KST1 sets (AID 487;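 active means visually confirmed hit in the image check and inhibition above 20%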;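 on inhibition: signal is fraction of cell area covered by stained E-selectin grains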;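 on nuclei count: 100% = median nuclei count of all wells on the same plate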); conditions: HUVEC TNFalpha-induced E-selectin immunofluorescence imaging, at 2 µM; inhibition: stronger effect = higher value; nuclei count: measured here: cell number, toxicity
[4] = biological target: Voltage-gated potassium channel subunit beta-2 (Rattus norvegicus) (UniProt P62483); experiment: KvBeta enzyme negative modulators, primary screen, biochemical, NADPH fluorescence (AID 622;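 active means fluorescence slope higher than the sample average by over 3 SD, cut at about -0.22 in these data, passing the limit was not always enough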;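 further: slope of raw intensity against log time taken from 70 to 1610 s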); conditions: recombinant KvBeta, 4-cyanobenzaldehyde reduction, at 10 µM, stronger effect = higher value
[5] = biological target: Voltage-gated potassium channel subunit beta-2 (Rattus norvegicus) (UniProt P62483); experiment: KvBeta positive modulators, primary screen, biochemical, NADPH fluorescence (AID 623;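 active means NADPH fluorescence slope more negative than the mean of all samples by about 3 SD, 99.7% confidence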;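 further: fluorescence intensity change per second fitted from 20 to 320 s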); conditions: Recombinant KvBeta, NADPH fluorescence decrease slope, 10 min; at 10 µM; stronger effect = lower value
[6] = biological target: Alpha-2C adrenergic receptor (Homo sapiens) (UniProt P18825); experiment: modulators of alpha2C/GIRK thallium flux, primary screen, cell-based, HEK293 alpha2C/GIRK1/2 (AID 624;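 active means fluorescence slope after compound addition differing from the mean of all screened samples at 99.7% confidence, in either direction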;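 further: slope of fluorescence ratio to pre-addition baseline per second over 15 to 24 s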); conditions: thallium flux BTC fluorescence, at 10 µM, actives lie on both sides
[7] = inhibitors of Sendai virus-induced IRF3 signaling, primary screen, TLR/RLR signaling modifier project, cell-based, Sendai virus stimulus, luciferase, 10K MLSCN set (AID 602276;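 active means inhibition at or above 50% at 10 µM; inactive means inhibition below 50%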;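 further: firefly luciferase from ISG56 promoter only with Renilla not read in this screen; 0% = Sendai virus plus DMSO and 100% = medium plus DMSO without virus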); conditions: HEK293 RL24 IRF3 luciferase reporter, at 10 µM, stronger effect = higher value
[8] = inhibitors of poly I:C-induced TLR3 signaling, primary screen, cell-based, poly I:C stimulus, luciferase, 10K MLSCN set (AID 602277;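 active means inhibition of the reporter signal at or above 50%; inactive means inhibition below 50%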); conditions: HEK293-TLR3 RL24 IRF3 luciferase reporter, at 10 µM, stronger effect = higher value

Sequence of Voltage-gated potassium channel subunit beta-2 (Rattus norvegicus) (P62483 whole entry, looked up): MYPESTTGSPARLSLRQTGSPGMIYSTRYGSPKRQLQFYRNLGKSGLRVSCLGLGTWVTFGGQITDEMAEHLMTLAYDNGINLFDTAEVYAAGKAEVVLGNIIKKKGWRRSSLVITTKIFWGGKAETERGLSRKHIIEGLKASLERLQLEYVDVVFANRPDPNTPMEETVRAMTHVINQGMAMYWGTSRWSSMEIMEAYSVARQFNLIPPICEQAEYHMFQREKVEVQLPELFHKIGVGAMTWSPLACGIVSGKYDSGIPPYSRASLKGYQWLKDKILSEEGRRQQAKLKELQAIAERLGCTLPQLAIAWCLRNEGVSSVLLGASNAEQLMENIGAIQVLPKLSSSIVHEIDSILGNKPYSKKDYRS
Sequence of Alpha-2C adrenergic receptor (Homo sapiens) (P18825 whole entry, looked up): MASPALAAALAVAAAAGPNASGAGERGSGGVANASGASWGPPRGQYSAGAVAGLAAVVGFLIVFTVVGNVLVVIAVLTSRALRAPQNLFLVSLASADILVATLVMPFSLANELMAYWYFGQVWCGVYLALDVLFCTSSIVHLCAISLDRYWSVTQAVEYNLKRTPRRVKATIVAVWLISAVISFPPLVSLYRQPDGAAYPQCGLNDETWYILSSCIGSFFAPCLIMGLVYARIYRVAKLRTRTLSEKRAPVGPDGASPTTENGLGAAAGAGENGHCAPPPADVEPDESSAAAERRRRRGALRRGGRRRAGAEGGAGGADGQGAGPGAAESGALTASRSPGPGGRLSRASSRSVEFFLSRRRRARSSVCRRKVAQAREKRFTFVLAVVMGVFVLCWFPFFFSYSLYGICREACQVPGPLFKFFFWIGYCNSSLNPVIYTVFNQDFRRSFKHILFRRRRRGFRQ

Row | Compound | cell count [1] | inhibition [1] | inhibition of aggregation [2] | nuclei count [2] [%] | inhibition [3] | nuclei count [3] [%] | fluorescence slope [4] | NADPH fluorescence slope [5] | slope [6] | inhibition [7] | inhibition [8]
1 | Cn1nc(CC(=O)Nc2ccc(N3CCN(C(=O)OC(C)(C)C)CC3)cc2)c2ccccc2c1=O | 639 | -32.6% (inactive) | -11.8% (inactive) | 91.2 | -34.7% (inactive) | 99 | -0.493 (inactive) | 8.9e-05 (inactive) | 0.00619 (inactive) | -10.5% (inactive) | -50.4% (inactive)
2 | CCCCCCC(C)n1[nH]c(=O)c2c(C)cc(=O)[nH]c21 (centres undefined) | 675 | 8.2% (inactive) | -12.3% (inactive) | 105 | -6.2% (inactive) | 91.9 | -0.61 (inactive) | -1.7e-05 (inactive) | 0.00325 (inactive) | 3.89% (inactive) | -2.25% (inactive)
3 | COc1cc2c(cc1OC)-c1nnc(-c3cccs3)n1C(C)(C)C2 | 814 | 1.2% (inactive) | -30.2% (inactive) | 106 | -58.9% (inactive) | 114 | -0.601 (inactive) | -1.8e-05 (inactive) | 0.00581 (inactive) | 6.77% (inactive) | 18.5% (inactive)
4 | O=C(NCc1ccccn1)c1cccs1 | 254 | 12.5% (inactive) | 2.9% (inactive) | 91.4 | -1.8% (inactive) | 95.7 | -0.479 (inactive) | -5.3e-05 (inactive) | 0.00519 (inactive) | -4.29% (inactive) | 5.52% (inactive)
5 | C=CCc1c(C)nc(SC)nc1Nc1ccc(C(=O)O)cc1 | 497 | 7.2% (inactive) | 7.3% (inactive) | 106 | -41.5% (inactive) | 118 | -0.488 (inactive) | -3.9e-05 (inactive) | 0.00683 (inactive) | 4.8% (inactive) | 21.7% (inactive)
6 | CC1=C(C(=O)OCC(C)C)C(c2cc3c(cc2Br)OCO3)NC(=O)N1C (centres undefined) | 425 | -3.6% (inactive) | -13.3% (inactive) | 98.5 | -103% (inactive) | 118 | -0.44 (inactive) | -3.6e-05 (inactive) | 0.00323 (inactive) | 11.4% (inactive) | 34.6% (inactive)
7 | Cc1cc2ccccc2c(=O)n1CC(=O)Nc1ccc2c(c1)OCO2 | 455 | 0% (inactive) | -12.3% (inactive) | 108 | -85.2% (inactive) | 109 | -0.48 (inactive) | -2.6e-05 (inactive) | 0.00487 (inactive) | 2.31% (inactive) | 23.9% (inactive)
8 | CNC(=O)c1ccc(N(Cc2ccccc2C)S(C)(=O)=O)cc1 | 710 | -2.6% (inactive) | 0.9% (inactive) | 117 | -40.6% (inactive) | 116 | -0.636 (inactive) | -4.1e-05 (inactive) | 0.00383 (inactive) | 11.8% (inactive) | 11.4% (inactive)
9 | Cc1ccc(-c2nn(C)c(=O)c3ccccc23)cc1S(=O)(=O)NCCN1CCOCC1 | 325 | 5% (inactive) | 13.3% (inactive) | 100 | -24.7% (inactive) | 113 | -0.468 (inactive) | 4.7e-05 (inactive) | 0.00544 (inactive) | -17.1% (inactive) | 3.02% (inactive)
10 | Cc1ccc(S(=O)(=O)N2CCN(S(=O)(=O)N(C)C)CC2)cc1 | 362 | 4.3% (inactive) | -29.3% (inactive) | 101 | 8.9% (inactive) | 111 | -0.518 (inactive) | -1.8e-06 (inactive) | 0.00563 (inactive) | 12.1% (inactive) | 15.4% (inactive)
11 | Cc1nc2ccccc2c2c1C(=O)N(CCC1=CCCCC1)C2=O | 410 | 1.6% (inactive) | -3.7% (inactive) | 74.1 | -54.2% (inactive) | 108 | -0.407 (inactive) | -4.4e-05 (inactive) | 0.00396 (inactive) | 11.5% (inactive) | 42.1% (inactive)
12 | CCOc1ccc(N2C(=O)CC(N3CC(C)OC(C)C3)C2=O)cc1 (centres undefined) | 578 | -14.1% (inactive) | -12% (inactive) | 104 | 3.9% (inactive) | 128 | -0.357 (inactive) | 5.9e-06 (inactive) | 0.00636 (inactive) | 9.5% (inactive) | 25.7% (inactive)
13 | CC1CN(c2nc(-c3ccccc3)nc3ccccc23)CC(C)O1 (centres undefined) | 407 | -6% (inactive) | -1.5% (inactive) | 99.3 | -29.4% (inactive) | 114 | -0.333 (inactive) | -5.3e-05 (inactive) | 0.00612 (inactive) | 12% (inactive) | 22% (inactive)
14 | CCOC(=O)c1cnn(-c2sc(C(=O)OCC)c(C)c2C(=O)OCC)c1N | 451 | -1.9% (inactive) | -35.1% (inactive) | 99.7 | -5.8% (inactive) | 115 | -0.517 (inactive) | 2.2e-05 (inactive) | 0.00627 (inactive) | 7.68% (inactive) | -49.4% (inactive)
